From PubChem
Compounds with a hit are over-represented: about 1.1% of the library has one in this group of screens.
PI4K2A block: qHTS for small molecular inhibitors of PI4K2A. actives 0.13% (n = 420,000). AID 1346378, 2018. Phosphatidylinositol 4-kinase type 2-alpha (Homo sapiens), Q9BTU6. purified PI4K2A, ADP-Glo luminescence, 1 h; stronger effect = lower value. activity change, negative = inhibition, % at 76.9 µM; in the data active = activity change below about -50%; inconclusive = mostly about -30% to -49%
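In this quantitative HTS, ADP production by PI4K2A was quantified luminescently after 1 h at ambient temperature; 100 microM adenosine served as plate-quality control.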
TrxR1 substrate: qHTS Assay for Substrates of Mammalian Selenoprotein Thioredoxin Reductase 1 (TrxR1): qHTS; Thioredoxin reductase 1, cytoplasmic (Rattus norvegicus), O89049; purified TrxR1 substrate turnover, NADPH consumption readout; Potency, µM (highest dose often 114 µM); actives 0.01% (n = 390,000); AID 588456, 2011; also: nearly all actives have a fitted effect of over 50% in size
Target sequence (O89049 whole entry, looked up): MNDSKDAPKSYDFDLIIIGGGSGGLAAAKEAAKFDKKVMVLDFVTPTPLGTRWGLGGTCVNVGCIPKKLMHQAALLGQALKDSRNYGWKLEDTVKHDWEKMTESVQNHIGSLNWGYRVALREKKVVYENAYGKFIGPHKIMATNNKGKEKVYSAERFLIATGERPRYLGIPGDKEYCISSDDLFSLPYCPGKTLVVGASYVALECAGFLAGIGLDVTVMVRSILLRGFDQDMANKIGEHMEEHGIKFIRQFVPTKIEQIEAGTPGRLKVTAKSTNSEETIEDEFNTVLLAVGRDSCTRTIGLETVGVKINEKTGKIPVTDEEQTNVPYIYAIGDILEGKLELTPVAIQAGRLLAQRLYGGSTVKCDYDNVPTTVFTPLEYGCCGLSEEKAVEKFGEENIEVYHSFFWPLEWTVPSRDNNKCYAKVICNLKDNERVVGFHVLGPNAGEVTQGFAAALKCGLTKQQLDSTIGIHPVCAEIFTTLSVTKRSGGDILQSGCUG
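Rat TrxR1, dispensed at 90 nM, was prereduced with 400 uM NADPH (final) for 5 min at ~22 deg C, then incubated with compound 15 min before 400 uM selenite. A first-read NADPH fluorescence drop versus no-compound background flagged substrates.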
rTrxR1 inhibitor: qHTS Assay for Inhibitors of Mammalian Selenoprotein Thioredoxin Reductase 1 (TrxR1): qHTS. Thioredoxin reductase 1, cytoplasmic (Rattus norvegicus), O89049. recombinant rTrxR1, NADPH fluorescence consumption, selenite substrate. Potency, µM (titrated, usually from 114 µM), most hits filed as inhibitors. actives 1% (n = 390,000). AID 588453, 2011; also: nearly all actives have a fitted effect of over 65% in size
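Rat TrxR1 (90 nM in the dispensed reagent) was pre-reduced with 400 uM NADPH for 5 min at room temperature, then incubated with compound for 15 min. After 400 uM selenite was added, NADPH fluorescence (Ex 340/Em 450 nm) was followed for 8 min.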
GALK inhibitor: qHTS Assay for Inhibitors of Human Galactokinase (GALK); P51570; Purified GALK, Kinase-Glo residual ATP luminescence; Potency, µM (top dose mostly 57.5 µM), usual class: inhibitors; actives 0.007% (n = 270,000)
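GALK at 5 nM final was combined with compound, 35 uM ATP and 100 uM galactose in HEPES pH8.0 with MgCl2 and DTT. The reaction ran one hour at room temperature before luminescent ATP detection.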
A number is an active result; [ ] = remark or other dose. Unless noted, calls follow the shape of the dose curve; as a rule, active = well fitted curve in the direction sought with a large enough effect; inconclusive = small, poorly fitted or top-dose-only effect, or another doubt; inactive = no such curve, though single readings can be large; an effect the other way counts as inactive or inconclusive.

`O=S(=O)(C/C(=C/CO)S(=O)(=O)c1ccccc1)c1ccccc1` gave PI4K2A block inactive, TrxR1 substrate inactive, rTrxR1 inhibitor 2.2µM and GALK inhibitor inactive.
`O=C(CCNc1ccc(F)cc1)c1cc2ccccc2o1` gave PI4K2A block inactive, TrxR1 substrate inactive, rTrxR1 inhibitor inconclusive and GALK inhibitor inactive.
For Cc1ccc(NC(=O)c2ccc(NC(=O)C3CCCC3)cc2)c(C)c1 the results were TrxR1 substrate inactive and rTrxR1 inhibitor inactive.
For CCc1ccccc1NC(=O)CCn1cccn1 the results were PI4K2A block inactive, TrxR1 substrate inactive and rTrxR1 inhibitor inactive.
`O=C(C=Cc1cccnc1)c1ccccc1` gave PI4K2A block inactive, TrxR1 substrate inactive and rTrxR1 inhibitor 28µM.
For O=C(O)C1Nc2c(O)cc(Cl)c([N+](=O)[O-])c2C2C=CCC12 (stereo not given) the results were PI4K2A block inconclusive, TrxR1 substrate inactive, rTrxR1 inhibitor 14µM and GALK inhibitor inactive.
Screening CC(C)(C)n1ncc2c(=O)n(Cc3ccc(F)cc3Cl)cnc21 returned TrxR1 substrate inactive and rTrxR1 inhibitor inactive.
For CC(C)(C)NC(=O)C(c1ccc(Cl)cc1)N(Cc1ccco1)C(=O)CCl (stereo not given) the results were PI4K2A block inactive, TrxR1 substrate inactive, rTrxR1 inhibitor 13µM and GALK inhibitor inactive.
Screening O=C1C(Nc2ccccc2)=C(N2CCCCC2)C(=O)c2ccccc21 returned PI4K2A block inactive, TrxR1 substrate inactive, rTrxR1 inhibitor inconclusive and GALK inhibitor inactive.
For Cn1c(=O)c2c(nc(NCc3ccccc3)n2Cc2ccc(Cl)c(Cl)c2)n(C)c1=O the results were PI4K2A block inactive, TrxR1 substrate inactive and rTrxR1 inhibitor inactive.
Screening O=C(O)c1cc(N2C(=O)C=CC2=O)cc(N2C(=O)C=CC2=O)c1 returned PI4K2A block inactive, TrxR1 substrate inactive and rTrxR1 inhibitor 0.22µM.
`O=C(CCNc1cccc(F)c1)c1cc2ccccc2o1` gave PI4K2A block inactive, TrxR1 substrate inactive, rTrxR1 inhibitor 7.94µM and GALK inhibitor inactive.
Cc1ccc(CCNC(=O)CS(=O)Cc2nc(-c3cccs3)oc2C)cc1 (stereo not given) was read as PI4K2A block inactive, TrxR1 substrate inactive, rTrxR1 inhibitor 14µM and GALK inhibitor inactive.
For Cc1noc(C)c1NC(=O)N(C)C[C@H]1Oc2ccc(NC(=O)Cn3cnnn3)cc2C(=O)N([C@H](C)CO)C[C@@H]1C the results were PI4K2A block inactive, TrxR1 substrate inactive and rTrxR1 inhibitor inactive.
Screening CCCN1C(C(=O)c2ccccc2)=C(OC(=O)COc2ccc(C)cc2)c2ccccc2S1(=O)=O returned PI4K2A block inactive, TrxR1 substrate inactive and rTrxR1 inhibitor inconclusive.
Screening O=C(C1=C(O)C(=O)N(CCN2CCOCC2)C1c1cccc(O)c1)c1cc2ccccc2o1 (stereo not given) returned PI4K2A block inactive, TrxR1 substrate inactive, rTrxR1 inhibitor 50.1µM and GALK inhibitor inactive.
`CN(C)C(=O)c1ccc(NC(=O)c2cc(-c3ccco3)nc3ccccc23)cc1` gave PI4K2A block inactive, TrxR1 substrate inactive, rTrxR1 inhibitor 40µM and GALK inhibitor inactive.
Screening CC(=O)c1ccc(NC(=S)NC(=O)/C=C/c2ccco2)cc1 returned PI4K2A block inactive, TrxR1 substrate inactive, rTrxR1 inhibitor inconclusive and GALK inhibitor inactive.
`C=CCN1C(=O)C(CC(=O)Nc2ccc(OCCC)cc2)N(CCCN2CCN(Cc3ccccc3)CC2)C1=S` (stereo not given) gave PI4K2A block inactive, TrxR1 substrate inactive, rTrxR1 inhibitor inactive and GALK inhibitor inactive.
Screening COCC(=O)OCC(=O)N1N=C(c2ccc(Cl)cc2)CC1c1ccco1 (stereo not given) returned PI4K2A block inactive, TrxR1 substrate inactive, rTrxR1 inhibitor inactive and GALK inhibitor inactive.
`CC[C@]1(c2cccc(C)c2)C(=O)N(C(=O)OC)N1C(=O)OC` gave PI4K2A block inactive, TrxR1 substrate inactive and rTrxR1 inhibitor 1.6µM.
For COCCNC(=O)CN(Cc1ccc(F)cc1)C(=O)CCC(=O)Nc1nccs1 the results were PI4K2A block inactive, TrxR1 substrate inactive, rTrxR1 inhibitor inactive and GALK inhibitor inactive.
`CC(=O)Nc1ccc(-c2csc(N/N=C(/C)c3ccccc3)n2)cc1` gave PI4K2A block inactive, TrxR1 substrate inactive, rTrxR1 inhibitor inconclusive and GALK inhibitor inactive.
`Cc1ccc(S(=O)(=O)NCC(=O)N(CCc2ccccc2)CC(=O)NCc2ccco2)cc1` gave PI4K2A block inactive, TrxR1 substrate inactive, rTrxR1 inhibitor 22.4µM and GALK inhibitor inactive.
Cc1ccc(C)n1-c1sccc1C(=O)O was read as PI4K2A block inactive, TrxR1 substrate inactive, rTrxR1 inhibitor 50.1µM and GALK inhibitor inactive.
CCN(CC)S(=O)(=O)c1cccc(NC(=O)CNc2cccc(S(=O)(=O)N3CCOCC3)c2)c1 was read as PI4K2A block inactive, TrxR1 substrate inactive and rTrxR1 inhibitor inactive.
`O=C(CCNc1cccc(F)c1)c1cccc([N+](=O)[O-])c1` gave PI4K2A block inactive, TrxR1 substrate inactive, rTrxR1 inhibitor 6.31µM and GALK inhibitor inactive.
`C[C@@H](c1ncncc1F)C(O)(Cn1cncn1)c1ccc(F)cc1F` (stereo not given in full) gave PI4K2A block inactive.
Screening COC(=O)c1ccccc1SC1CC(=O)N(c2ccccc2)C1=O (stereo not given) returned PI4K2A block inactive, TrxR1 substrate inactive and rTrxR1 inhibitor inconclusive.
`O=C(CSc1nc2ccccc2c(=O)[nH]1)c1ccc(O)c(O)c1` gave PI4K2A block inactive, TrxR1 substrate inactive, rTrxR1 inhibitor 50µM and GALK inhibitor inactive.
`O=C(COC(=O)c1ccc([N+](=O)[O-])o1)Nc1ccc2c(c1)OCO2` gave PI4K2A block inactive, TrxR1 substrate inactive and rTrxR1 inhibitor 18µM.
`Cc1ccccc1-c1nc(CN2CCN(C(=O)c3ccco3)CC2)c(C)o1` gave PI4K2A block inactive, TrxR1 substrate inactive, rTrxR1 inhibitor 56µM and GALK inhibitor inactive.
Cc1cc(N2CCCC2)nc2ccc(NC(=S)NCCCOC(C)C)cc12 was read as PI4K2A block inactive, TrxR1 substrate inactive, rTrxR1 inhibitor 45µM and GALK inhibitor inactive.
